# Inconclusive results are not listed. Calls of active or inactive are those of the source. Calls follow the shape of the full dose curve.
# Assay: qHTS assay to identify small molecule agonists of the hypoxia (HIF-1) signaling pathway - cell viability counter screen (AID 1224844); also: nearly all actives have a fitted effect of over 50% in size
# Conditions: HRE-bla ME-180 viability, CellTiter-Glo luminescence, 17 h; series mostly up to 76.8 µM; activity change, negative = cytotoxicity: at the top concentration
# Text: National Center for Advancing Translational Sciences [NCATS]
# NIH Chemical Genomics Center [NCGC]
# U.S. Environmental Protection Agency [EPA]
# National Institutes of Environmental Health Sciences [NIEHS]
# National Toxicology Program [NTP]
# U.S. Food and Drug Administration [FDA]
# Hypoxia-inducible factor-1 (HIF-1) is the major hypoxia-regulated transcription factor that controls cellular responses to low oxygen concentration. HIF-1 is composed of two subunits: hypoxia responsive HIF-1-alpha and constitutively expressed HIF-1-beta, which is also known as aryl hydrocarbon receptor nuclear translocator. During hypoxic conditions, HIF-1-alpha heterodimerizes with HIF-1-beta and translocates into the nucleus where the HIF-1 complex binds to the hypoxia-response element (HRE) and activates expression of target genes such as VEGF (vascular endothelial growth factor). The HIF-1 pathway is essential to normal growth and development, and is involved in the pathophysiology of cancer, inflammation, and ischemia.
# Using a beta-lactamase reporter-gene under control of the hypoxia response element, a cell-based assay [CellSensor(TM) HRE-bla ME-180 from Life Technologies, Carlsbad, CA] was used to measure hypoxia-induced signaling. Tox21 10K library compounds were measured for their ability to induce the reporter gene activity. The cytotoxicity of the Tox21 compound library against HRE-bla ME-180 cell line was tested in parallel by measuring cell viability using CellTiter-Glo assay (Promega, Madison, WI) in the same assay wells.
# Tox21 Assay Protocol Summary:
# HRE-bla ME-180 cells were dispensed at 2,000 cells per well in 6 uL of assay medium containing 0.5% dialyzed FBS into black wall/clear-bottom 1536-well plates using a Multidrop Combi (Thermo Scientific, Waltham, MA) dispenser. After the assay plates were incubated at 37C and 5% CO2 for 5 hrs, 23 nL of compounds dissolved in DMSO, positive controls or DMSO only was transferred to each well of the assay plate using a Pintool station (Kalypsys, San Diego, CA). The assay plates were incubated at 37C and 5% CO2 for 17 hrs. One uL of LiveBLAzerTM B/G FRET substrate (CCF4-AM) (Life Technologies) was added to each well using a Flying Reagent Dispenser (FRD, Aurora Discovery, San Diego, CA). After 2 hr incubation at room temperature, fluorescence intensity (405 nm excitation, 460 nm and 530 nm emissions) was measured using an Envision plate reader (PerkinElmer, Shelton, CT). For cytotoxicity, 4 ul/well of CellTiter-Glo reagent was added into the assay plates using an FRD. After 30 min incubation at room temperature, the luminescence intensity was measured using a ViewLux plate reader (PerkinElmer).
# % is scaled to controls: 0 for no effect and ±100 for the full control effect.
row,SMILES,"activity change, negative = cytotoxicity"
1,C=C(C)C(=O)OCCN(CC)CC,3.55% (inactive)
2,CCc1ccc(C=O)cc1,-6.9% (inactive)
3,Nc1nnc(-c2cccc(Cl)c2Cl)c(N)n1,9.97% [at 35.3 µM] (inactive)
4,OCCN(CCO)c1cccc(Cl)c1,5.25% (inactive)
5,CN(C)CCOCCO,5.44% (inactive)
6,CC(C)CC(=O)O,-1.03% (inactive)
7,CC(=O)c1sc(C)nc1C,-0.22% (inactive)
8,COc1cc2c(cc1OC)C(=O)CC2,3.8% [at 35.3 µM] (inactive)
9,COc1ccc(C2CNC(=O)C2)cc1OC1CCCC1 (stereo not given),11.4% [at 35.3 µM] (inactive)
10,CCC(C)NC(N)=O (stereo not given),15.6% (inactive)
11,CC(=O)Nc1cccc(C)c1,4.4% (inactive)
12,Oc1ccccc1-c1nnco1,2.3% [at 35.3 µM] (inactive)
13,CCn1ccc(NS(=O)(=O)c2ccc(N)cc2)nc1=O,-0.155% [at 35.3 µM] (inactive)
14,CCCC(=O)C(C)=O,7.05% (inactive)
15,CN(C)c1ccc(C=O)cc1,1.54% (inactive)
16,CC(C)(C)c1n[nH]c(=S)n(N)c1=O,1.98% (inactive)
17,O=C(NCCN1CCOCC1)c1ccc(Cl)cc1,10.1% [at 35.3 µM] (inactive)
18,C=C1CC/C=C(\C)CC[C@@H]2[C@@H]1CC2(C)C,-0.68% (inactive)
19,Cc1cccc2nccnc12,2.46% (inactive)
20,OCCCCC(O)CO (stereo not given),0.857% (inactive)

row,SMILES,"activity change, negative = cytotoxicity"
1,CCCCCCCCCCl,-0.222% (inactive)
2,N[C@@H](CCC(=O)N[C@@H](CS)C(=O)NCC(=O)O)C(=O)O,2.76% [at 15.8 µM] (inactive)
3,Cc1ccc2c(c1)OCC(=O)CO2,-3.04% (inactive)
4,Cc1c(I)c(=O)n(-c2ccccc2)n1C,2.46% [at 35.3 µM] (inactive)
5,On1nnc2ccccc21,-12.4% (inactive)
6,CCCCCCCCSCC,9.19% (inactive)
7,CC(C)CCCC(C)(C)O,-22.9% (inactive)
8,BrCc1cccc(Oc2ccccc2)c1,-1.79% (inactive)
9,NNc1nnc(NN)c2ccccc12,-4.36% [at 35.3 µM] (inactive)
10,NS(=O)(=O)c1ccc(NC(=O)CCC(=O)O)cc1,2.35% [at 35.3 µM] (inactive)
11,ClCCCl,-3.08% (inactive)
12,Cc1ccsc1/C=C/C1=NCCCN1C,1.94% [at 35.3 µM] (inactive)
13,NCCS,-0.202% [at 35.3 µM] (inactive)
14,O=C1c2ccccc2C(=O)c2cc(S(=O)(=O)O)ccc21,0.076% (inactive)
15,CCCCOC(=O)c1ccccc1,0.203% (inactive)
16,COCCOCCOCCOCCOCCO,5.29% (inactive)
17,O=C(c1ccc(O)cc1)c1ccc(O)c(O)c1O,3.11% (inactive)
18,O=C(NCC(O)CO)c1c(I)c(C(=O)NCC(O)CO)c(I)c(N(CCO)C(=O)CO)c1I (stereo not given),7.81% [at 35.3 µM] (inactive)
19,C#CC(C)N(C)C(=O)Nc1ccc(Cl)cc1 (stereo not given),1.43% (inactive)
20,C[Si](C)=O,3.37% [at 6.97 µM] (inactive)

# From PubChem BioAssay (Tox21)
